The entries come from a sample that favours hits as a whole.
Artemis endo inh – Artemis (human) endonuclease inhibition; Q96SD1; recombinant Artemis, quenched FAM hairpin cleavage fluorescence; inhibition, % at 10 µM; 30,000 compounds, 0.78% hits;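 active means at 10 µM dose, at least 30% inhibition, measured as corrected fluorescence normalized to stimulator and neutral control wells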
Hits are given with their value; . = inactive.

SMILES | Artemis endo inh
Cc1ccc2c(c1)C(N1CCCC1=O)CC(c1ccco1)N2 (centres undefined) | .
CCOC(=O)C1=C(O)CSC1=Nc1ccccc1 | .
CC(Sc1nc(-c2ccccc2)cc(C(F)(F)F)n1)C(=O)N1CCOCC1 (centres undefined) | .
Cc1ccc(OCc2nnc(SCC(=O)C(C)(C)C)n2Cc2ccco2)cc1 | .
Cc1c(-c2nc(N)nc(Nc3ccccc3)n2)oc2ccccc12 | 52
